The values below come from PubChem BioAssay (NCI).

Holding throughout (assay): NCI-60 one-dose screen, 48 h (100 = growth as untreated, 0 = no growth, -100 = all killed)
Holding throughout (details): 10 µM unless noted

The test system of test [1] is DU-145 prostate.
Test [2] has as its system K-562 leukemia.
The test system of test [3] is MALME-3M melanoma.
The test system of test [4] is MDA-MB-231 breast.
The subject of test [5] is RXF 393 renal.
Test [6] concerns SF-268 CNS.
For test [7], the system named is SF-295 CNS.
Test [8] concerns SF-539 CNS.
Test [9] has as its system UACC-257 melanoma.
Test [10] deals with M14 melanoma.

“And” between values parts separate entries of the source, which are not always exact repeats. Equal entries are not always repeated. The panel holds about 83,000 compounds, 20% with a hit somewhere; the sample as a whole holds those more often.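 How to read the values: 0–100, growth inhibition (40 = 60% inhibited); 0, no net growth; -100 to 0, cell death (-40 = 40% of starting cells died; -100 = all dead).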 The source made the active and inactive calls. The calls were made as follows: active = growth percent below 10; inactive = the rest.

Regarding `COc1cc(Nc2nc3ccccc3cc2C(=O)Nc2ccc(F)c(F)c2)cc(OC)c1OC`, the growth in [1] was 30% (inactive); in [2], 16.8% (inactive); in [3], 51.5% (inactive); in [4] it was 30.5% (inactive); in test [5] it was 68.3% (inactive); in [6], 40.4% (inactive). The growth in test [7] was 14.2% (inactive); in [8], 37.9% (inactive); in [9], 52.3% (inactive); in [10], 24.4% (inactive).

Consider `COc1ccc(C(c2cc(OC)c(OC)c(OC)c2)n2ccnc2)cc1O` (stereo not given), for which the growth in test [1] is 12.9% (inactive); in [2], 8% (active); in [3], 66.6% (inactive); in test [4], 34.8% (inactive); in [5] it was -5.38% (active); in [6], 39.6% (inactive). In addition, the growth is -3.02% (active) in test [7], 9.52% (active) in test [8], 37.8% (inactive) in test [9] and 0.908% (active) in [10].

For the compound `Cc1ccc(S(=O)(=O)OC[C@@]2(C)CC[C@]3(C)CC[C@]4(C)C(=C3C2)C=C[C@@H]2[C@@]3(C)CCCNC(C)(C)[C@@H]3CC[C@]24C)cc1`, the growth in [1] was -1.23% (active); in [2], -28.1% (active); in [3], 15.1% (inactive); in test [4], -43.7% (active); in test [5], -7.17% (active); in test [6], 74.7% (inactive). Moreover, the growth is 102% (inactive) in test [7], 1.1% (active) in [8], 61.9% (inactive) in [9] and -64.9% (active) in [10].

Turning to `COc1ccc(C2=C(CN)C(O)NC(=NCC(=O)c3ccc4ccccc4c3)N2)cc1` (stereo not given), the growth is 107% (inactive) in test [1]; 102% (inactive) in [2]; 101% (inactive) in test [3]; 103% (inactive) in test [4]; 112% (inactive) in [5]; 94.1% (inactive) in [6]. The growth in test [7] is 98.4% (inactive); in test [8], 90.8% (inactive); in [9], 91.3% (inactive); in [10] it was 95.1% (inactive).

As for `C[C@@H]1CC[C@@H]2[C@@H]1[C@H](OC(=O)/C=C/c1ccccc1)[C@]1(c3ccccc3)C[C@@H](NC(=O)CO)[C@@]2(C)O1`, the growth is 107% (inactive) in test [1]; 84.4% (inactive) in test [2]; 98.6% (inactive) in [3]; 96.9% (inactive) in test [4]; 83.2% (inactive) in [5]; 93.6% (inactive) in test [6]. Besides, the growth in [7] is 93.8% (inactive); in test [8], 97.9% (inactive); in test [9] it was 93% (inactive); in [10], 105% (inactive).

On to `O=Nc1ccc(NO)c2ccccc12`, for which the growth in [1] was 107% (inactive) and 98% (inactive); in test [2], 111% (inactive) and 56.5% (inactive); in [3], 118% (inactive) and 69.6% (inactive); in test [4] it was 89% (inactive) and 73.5% (inactive); in [5], 114% (inactive) and 97.2% (inactive); in [6] it was 102% (inactive) and 83.9% (inactive). The growth in [7] is 99.3% (inactive) and 121% (inactive); in test [8] it was 96.8% (inactive) and 109% (inactive); in test [9], 104% (inactive) and 52.4% (inactive); in [10], 99.2% (inactive) and 93.7% (inactive).

Regarding `COc1ccc(/C(C)=C(\c2ccc(OCCN3CCCCCC3)cc2)c2ccc(OC(=O)C3CCCCC3)cc2)cc1`, the growth in [1] was -12.1% (active); in test [2] it was -23.5% (active); in [3], -81.2% (active); in [4], -84.1% (active); in test [5], -83.1% (active); in [6] it was -30.6% (active). The growth in test [7] was -90.3% (active); in test [8], -85.4% (active); in test [9], -71.4% (active); in [10], -70.4% (active).

As for `C=CCN1C=CC(=O)[C@H](O[Si](C)(C)C(C)(C)C)[C@@H]1/C=C/c1ccccc1`, the growth was -59.1% [100 µM] (active) in test [1]; 4.18% [100 µM] (active) in test [2]; -57.5% [100 µM] (active) in test [3]; -68.3% [100 µM] (active) in test [4]; -45.5% [100 µM] (active) in test [5]; -58.2% [100 µM] (active) in [6]. For the same compound, the growth in test [7] was -66.7% [100 µM] (active); in [8] it was -82.7% [100 µM] (active); in test [9] it was -75.9% [100 µM] (active); in [10], -78.6% [100 µM] (active).

`O=Nc1c(O)ccc2ccccc12`: the growth is 83.9% (inactive) and 113% (inactive) in test [1]; 51% (inactive) and 87.7% (inactive) in test [2]; 33.3% (inactive) and 122% (inactive) in test [3]; 57.4% (inactive) and 62.7% (inactive) in test [4]; 80.5% (inactive) and 102% (inactive) in [5]; 49.6% (inactive) and 103% (inactive) in test [6]. Further, the growth in [7] is 91.3% (inactive) and 109% (inactive); in test [8], 94.9% (inactive) and 104% (inactive); in [9], -51.3% (active) and 80.8% (inactive); in test [10] it was 49.6% (inactive) and 104% (inactive).

As for `[2H]C([2H])([2H])Oc1cccc(/C=C/C(=O)/C=C(/C=C/c2cccc(OC([2H])([2H])[2H])c2OC([2H])([2H])[2H])OB(F)F)c1OC([2H])([2H])[2H]`, the growth in [1] was 88.3% (inactive); in [2], 65.2% (inactive); in [3], 75.9% (inactive); in test [4], 88% (inactive); in test [5], 121% (inactive); in test [6], 98% (inactive). Further, the growth in test [7] is 103% (inactive); in test [8] it was 92.2% (inactive); in test [9], 64.5% (inactive); in test [10] it was 92.8% (inactive).

As to `O=C(Nc1ccc2ccccc2c1)c1cc2ccccc2cc1O`, the growth was 13.3% (inactive) in [1]; 71.1% (inactive) in test [2]; 58.5% (inactive) in test [3]; 104% (inactive) in test [4]; 115% (inactive) in [5]; 7.54% (active) in [6]. Further, the growth was 128% (inactive) in test [7], 105% (inactive) in test [8], 85.6% (inactive) in test [9] and 99% (inactive) in test [10].

For the compound `CCOc1ccc(N2C(N)=NC(N)=NC2(C)C)cc1`, the growth was 15.3% (inactive) and 104% (inactive) in test [1]; 10% (inactive) and 72.3% (inactive) in [2]; 25.3% (inactive) and 91.9% (inactive) in [3]; 49.5% (inactive) and 102% (inactive) in test [4]; -4.94% (active) and 98.1% (inactive) in [5]; 42.1% (inactive) and 97.5% (inactive) in test [6]. The growth in [7] is -31.9% (active) and 95.8% (inactive); in test [8] it was -29.1% (active) and 92.4% (inactive); in test [9], 19.3% (inactive) and 72.1% (inactive); in [10] it was 24.2% (inactive) and 89.3% (inactive).
